# Measured values from PubChem BioAssay (EPA / NIEHS).
# Inconclusive results are not listed. The source made the active and inactive calls. How the source made its calls: active means hit-call score of the fitted dose curve at least 0.9, where 1 is the maximum; inconclusive means response in the unintended direction; inactive means score below 0.9.
# Read-out: Glyceraldehyde-3-phosphate dehydrogenase (Homo sapiens) (UniProt P04406)
# Test: CLD_GAPDH_48hr: CellzDirect (CLD) Gene Expression Assay for Baseline Control (Glyceraldehyde 3-phosphate dehydrogenase) at 48 hours (AID 2283706);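 further: active means higher GAPDH mRNA than DMSO vehicle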
# Method: CLD_48hr is a cell-based, multiplexed-readout assay that uses hepatocyte, a human liver primary cell, with measurements taken at 48 hours after chemical dosing in a 96-well plate.CLD_GAPDH_48hr is one of 16 assay component(s) measured or calculated from the CLD_48hr assay. It is designed to make measurements of mRNA induction, a form of inducible reporter, as detected with chemiluminescence signals by Quantitative Nuclease Protection Assay (qNPA) technology.Data from the assay component CLD_GAPDH_48hr was analyzed at the endpoint, CLD_GAPDH_48hr, in the positive analysis fitting direction relative to DMSO as the negative control and baseline of activity. Using a type of inducible reporter, gain-of-signal activity can be used to understand changes in the reporter gene as they relate to the gene GAPDH. Furthermore, this assay endpoint can be referred to as a secondary readout, because this assay has produced multiple assay endpoints where this one serves a background control function. To generalize the intended target to other relatable targets, this assay endpoint is annotated to the background measurement intended target family, where subfamily is baseline control.
# Human hepatocyte cultures were treated daily for two consecutive days with fresh dosing solutions containing appropriate concentrations of the 320 ToxCast chemicals (chemical identities were blinded to CellzDirect and other ToxCast collaborators), vehicle control (0.2% DMSO), and positive control inducers as summarized in Table 1. Due to the large number of treatment groups and chemicals examined, the ToxCast chemicals were divided into two groups (spanning two independent cultures of hepatocytes from separate donor preparations (Hu778: ToxCast plates 1 and 2; Hu776: ToxCast plates 3 and 4). Each preparation of human hepatocyte cultures was treated with respective vehicle control, medium only control, set of six positive controls/reference chemicals for the five hepatic receptor pathways, and a subset of eight of the ToxCast chemicals (indoxacarb, pyrithiobac-sodium, norflurazon, cyhalofop-butyl, methomyl, thiram, acetochlor, and propiconazole). These replicate data, coupled with internal replicates designed within the blinded ToxCast chemical library, provided additional data to evaluate interindividual differences between hepatocyte preparations and their potential impact on chemical profiles.Cell morphology and integrity were evaluated using phase-contrast microscopy as an indicator of hepatocyte cell health (Tyson & Green, 1987). Cultures for each treatment group (i.e., media, vehicle [0.2% DMSO], positive control inducers [multiple concentrations], and the ToxCast chemicals [multiple concentrations]) were observed and cell morphology was assessed relative to vehicle control cultures at each harvest time point (0, 6, 24, or 48 h). […] Images were evaluated at the conclusion of the study to assess changes in cell integrity and account for the effects of chemical exposure on uncharacteristic changes in concentration-dependent gene expression profiles. The results from these determinations of apparent cytotoxicity were annotated (yes/no) alongside the corresponding qNPA data for reference.At the conclusion of each treatment period, hepatocyte cultures (96-well) were washed with 1 volume of HBSS, lysed by addition of 25 ul ArrayPlate lysis buffer (HTG, Tucson, AZ), and 70 ul/well of Denaturation Oil, denatured by incubation at 95C for 10 min, and frozen at approximately -70C until analysis by nuclease protection assay (qNPA) (Roberts et al., 2007). For qNPA analysis, cell lysates were thawed at 50C for approximately 30 min, qNPA probes were added, and samples were incubated at 95C for 10 min to begin the detection process by denaturing the target RNA, dissociating the duplexes and secondary structure hybridization. At the conclusion of the hybridization period, S1 nuclease reagent was added to each sample to digest all nonprotected nucleotides at 50C for 60-90 min. […]
# Sequence of Glyceraldehyde-3-phosphate dehydrogenase (Homo sapiens) (P04406 whole entry, looked up): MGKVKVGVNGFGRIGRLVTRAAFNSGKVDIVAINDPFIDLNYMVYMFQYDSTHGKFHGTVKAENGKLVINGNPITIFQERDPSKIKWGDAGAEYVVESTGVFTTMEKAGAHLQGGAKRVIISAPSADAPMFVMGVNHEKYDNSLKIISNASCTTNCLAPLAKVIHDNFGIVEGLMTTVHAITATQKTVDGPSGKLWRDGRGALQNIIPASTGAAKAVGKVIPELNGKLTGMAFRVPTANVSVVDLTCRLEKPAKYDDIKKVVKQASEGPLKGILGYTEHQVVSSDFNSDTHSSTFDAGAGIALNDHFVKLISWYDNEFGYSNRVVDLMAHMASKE
row,SMILES,outcome
1,CN=C=S,inactive
2,CCCN(CC)CC1COC2(CCC(C(C)(C)C)CC2)O1 (stereo unspecified),inactive
3,CS(=O)(=O)c1cc(C(F)(F)F)ccc1C(=O)c1cnoc1C1CC1,inactive
4,COCc1cnc(C2=NC(C)(C(C)C)C(=O)N2)c(C(=O)O)c1 (stereo unspecified),inactive
5,CC(C)N1C(=O)c2ccccc2NS1(=O)=O,inactive
6,COP(=O)(OC)O/C(C)=C/C(=O)N(C)C,inactive
7,CC(C)=CC1C(C(=O)OCc2coc(Cc3ccccc3)c2)C1(C)C (stereo unspecified),inactive
8,Clc1cccc(C(Cl)(Cl)Cl)n1,inactive
9,Nc1cnn(-c2ccccc2)c(=O)c1Cl,inactive
10,O=C(O)c1c(Cl)ccc2cc(Cl)cnc12,inactive
11,Clc1nc(Cl)nc(Nc2ccccc2Cl)n1,inactive
12,Cc1ccc(N=CN(C)C=Nc2ccc(C)cc2C)c(C)c1,inactive
13,COCC(C)N(C(=O)CCl)c1c(C)csc1C (stereo unspecified),inactive
14,CCOc1nc(C(Cl)(Cl)Cl)ns1,inactive
15,CS(=O)(=O)c1ccc(C(=O)C2C(=O)CCCC2=O)c([N+](=O)[O-])c1,inactive
16,Cc1nc(N(C)C)nc(OC(=O)N(C)C)c1C,inactive
17,C=C(C)CN(CC)c1c([N+](=O)[O-])cc(C(F)(F)F)cc1[N+](=O)[O-],inactive
18,C=CCOC(=O)C(C)(C)OC(=O)c1cc(-n2c(=O)cc(C(F)(F)F)n(C)c2=O)ccc1Cl,inactive
19,CNC(=O)N(C)c1nnc(C(C)(C)C)s1,inactive
20,CCOP(=O)(OCC)Oc1nc(Cl)c(Cl)cc1Cl,inactive
21,CC(C)C1(C)N=C(c2ncccc2C(=O)O)NC1=O (stereo unspecified),inactive
22,CCCC(=NOCC)C1=C(O)CC(CC(C)SCC)CC1=O (stereo unspecified),inactive
23,Cc1cnc(C2=NC(C)(C(C)C)C(=O)N2)c(C(=O)O)c1 (stereo unspecified),inactive
24,CC1(C)CON(Cc2ccccc2Cl)C1=O,inactive
25,COC(=O)NS(=O)(=O)c1ccc(N)cc1,inactive
26,COc1cc(Cl)c(OC)cc1Cl,inactive
